GCN5L2 inh-1 – qHTS Assay for Inhibitors of GCN5L2; Histone acetyltransferase KAT2A (Homo sapiens), Q92830; GCN5L2 HAT assay, ThioGlo1 CoA-SH fluorescence; Potency, µM (doses to about 58.9 µM), for the others: top-dose activity change, negative = inhibition, most hits filed as inhibitors; hit rate 0.21% among 390,000; further: potency means the concentration at half of the fitted maximal effect; on the % scale 0 is the no-effect control and ±100 the full control effect
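Fluorescence readout, Ex340nm/Em540nm: ThioGlo1 (50uM final) reacts with free CoA thiol released as 20nM GCN5L2 acetylates H3(1-25) peptide (75uM) using acetyl-CoA (70uM). Compound and enzyme sat 15 min beforehand; 20 min room-temperature reaction.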
VDR inh – Inhibitors of the vitamin D receptor (VDR): qHTS; Vitamin D3 receptor (Homo sapiens), P11473; AID 504847, 2011; VDR-SRC2-3 peptide fluorescence polarization, 2 h; Potency, µM, inactives show max response, negative = inhibition, actives largely listed as inhibitors; hit rate 0.93% among 400,000; further: potency means the concentration at half of the fitted maximal effect; on the % scale 0 is the no-effect control and ±100 the full control effect
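Inhibition of the VDR/SRC2-3 peptide interaction is quantified by fluorescence polarization. Compounds (23 nl, pintool) incubate with the reagents for 2 hours at ambient room temperature.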
TDP1 inh – qHTS Assay for Inhibitors of Tyrosyl-DNA Phosphodiesterase (TDP1) | Tyrosyl-DNA phosphodiesterase 1 (Homo sapiens), Q9NUW8 | recombinant TDP1, AlphaScreen DNA substrate cleavage | Potency, µM (series often up to 130 µM), for inactives: at the top dose activity change, negative = inhibition, most hits filed as inhibitors | hit rate 0.28% among 350,000; further: potency means the concentration at half of the fitted maximal effect; on the % scale 0 is the no-effect control and ±100 the full control effect; nearly all actives have a fitted effect of over 40% in size
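Here, a 5' biotin and 3' phosphotyrosine-FITC DNA oligonucleotide reports Tdp1 activity: intact substrate bridges AlphaScreen beads, while cleavage leaves a 3' phosphate and drops signal. All incubations at room temperature.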
PLK1 PBD inh – qHTS for Inhibitors of PLK1-PDB (polo-like kinase 1 - polo-box domain): Primary Screen | Serine/threonine-protein kinase PLK1 (Homo sapiens), P53350 | Plk1 PBD binding of FITC phosphopeptide, fluorescence polarization | Potency, µM, inactives show max response, negative = inhibition, hits mostly inhibitors | hit rate 2.8% among 360,000; further: potency means the concentration at half of the fitted maximal effect; series mostly up to about 57 µM; on the % scale 0 is the no-effect control and ±100 the full control effect; nearly all actives have a fitted effect of over 65% in size
Target sequence (P53350 whole entry, looked up, the tested form may be a part): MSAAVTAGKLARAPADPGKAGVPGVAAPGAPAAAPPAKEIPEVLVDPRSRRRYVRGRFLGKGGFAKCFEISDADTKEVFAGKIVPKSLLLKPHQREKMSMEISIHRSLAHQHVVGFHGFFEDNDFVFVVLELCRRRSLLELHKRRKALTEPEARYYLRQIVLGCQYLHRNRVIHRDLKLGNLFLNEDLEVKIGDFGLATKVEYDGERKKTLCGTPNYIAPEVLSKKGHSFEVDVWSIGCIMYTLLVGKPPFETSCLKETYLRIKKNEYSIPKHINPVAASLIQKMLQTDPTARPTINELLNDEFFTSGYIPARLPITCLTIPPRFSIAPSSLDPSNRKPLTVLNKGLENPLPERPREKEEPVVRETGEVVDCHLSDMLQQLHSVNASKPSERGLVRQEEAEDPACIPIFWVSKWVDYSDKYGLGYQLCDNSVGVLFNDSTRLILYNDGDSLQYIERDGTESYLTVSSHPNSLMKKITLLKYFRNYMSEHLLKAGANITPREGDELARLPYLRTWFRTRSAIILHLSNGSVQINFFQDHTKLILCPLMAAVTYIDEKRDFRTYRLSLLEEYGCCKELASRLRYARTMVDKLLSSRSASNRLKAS
TDP1 cell CPT – qHTS for Inhibitors of human tyrosyl-DNA phosphodiesterase 1 (TDP1): qHTS in cells in presence of CPT; chicken DT40 Tdp1-/-;hTDP1 cells + 20 nM CPT, ATP luminescence, 48 h; Potency, µM (highest dose often 46.2 µM), inactives show at the highest dose activity change, negative = growth inhibition, actives largely listed as inhibitors; hit rate 12% among 420,000; further: potency means the concentration at half of the fitted maximal effect; on the % scale 0 is the no-effect control and ±100 the full control effect; nearly all actives have a fitted effect of over 55% in size
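Cell growth measured by CellTiter-Glo luminescence after a minimum 48 h, 37 C compound exposure with 20 nM CPT in Tdp1-knockout DT40 cells stably expressing hTDP1, seeded 400/well; qHTS titration format.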
DT40 TDP1 no CPT – qHTS for Inhibitors of human tyrosyl-DNA phosphodiesterase 1 (TDP1): qHTS in cells in absence of CPT; AID 686978, 2013; hit rate 15% among 420,000; DT40 Tdp1-/- hTDP1 cells, no CPT, ATP luminescence, 48 h; Potency, µM (doses to about 46.2 µM), inactives show top-dose activity change, negative = growth inhibition, usual class: inhibitors; further: potency means the concentration at half of the fitted maximal effect; on the % scale 0 is the no-effect control and ±100 the full control effect; nearly all actives have a fitted effect of over 55% in size
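Readout: luminescence from CellTiter-Glo after 30 min in the dark at RT. Cells: DT40 Tdp1-/- with stable hTDP1, 400/well. Exposure: compounds alone, ≥48 hr, 37 °C.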
GCN5L2 inh-2 – qHTS Assay for Inhibitors of GCN5L2: Hit confirmation. shares compounds with GCN5L2 inh-1. GCN5L2 HAT, ThioGlo1 CoA fluorescence, 20 min. Potency, µM, usual class: inhibitors. hit rate 70% among 140. AID 588347, 2011
The depositor's hits bear a star; ? = inconclusive; · = no result shown; [ ] = another dose, or the depositor's remark. Most compounds without a hit are left out; they make up all but 18% or so of the library. The call rests on the fitted dose curve; in most records, active means well fitted curve in the direction sought with a large enough effect; inconclusive means small, poorly fitted or top-dose-only effect, or another doubt; inactive means no such curve, though single readings can be large; an effect the other way counts as inactive or inconclusive.

SMILES	GCN5L2 inh-1	VDR inh	TDP1 inh	PLK1 PBD inh	TDP1 cell CPT	DT40 TDP1 no CPT	GCN5L2 inh-2
Cc1csc(=O)n1CC(=O)OC(C)C(=O)Nc1cccc(Cl)c1 (stereo unspecified)	1%	0%	-8%	2%	-15%	-17%	·
O=C(O)CC1Sc2ccccc2NC1=O (stereo unspecified)	-1%	10%	7%	-24%	-4%	-20%	·
O=C(C1=NN(c2ccccc2)C2C(=O)N(c3ccccc3Cl)C(=O)C12)c1ccccc1 (stereo unspecified)	?	-9%	3%	-19%	0%	-11%	?
O=C(/C=C/c1ccco1)Nc1scc(-c2ccccc2)c1C(=O)O	?	-15%	·	?	?	?	?
CCCCCCCCCCC(C)=O	1%	0%	6%	·	·	·	·
COc1ccc(CCNC(=O)Cn2cc(S(=O)(=O)Cc3ccccc3Cl)c3ccccc32)cc1OC	-3%	7%	2%	·	?	?	·
CCN(C(=O)c1cn(-c2cccc(OC)c2)c(=O)c2ccccc12)c1ccccc1C	-6%	4%	5%	·	?	?	·
CC(C)CSc1nnc2c3ccccc3n(C)c2n1	4%	-12%	·	-13%	-10%	?	·
Nc1ccn([C@@H]2O[C@H](CO)[C@@H](O)[C@H]2O)c(=O)n1	-10%	7%	10%[56.1 µM]	-22%	2%	-1%	·
O=C(O)c1cc(-c2ccc(-c3c(-c4ccc5c(c4)OCO5)noc3-c3ccsc3)cc2)nc2ccccc12	20µM*	?	·	17µM*	?	?	16*
CCOc1ccc(-n2c(C)cc(/C=C3/C(=N)N4C(=NC3=O)SN=C4S(C)(=O)=O)c2C)cc1	32µM*	?	6%	19µM*	?	?	?
CCOC(=O)Cc1csc(NC(=O)CSc2nnnn2-c2ccc(C)c(C)c2)n1	?	-1%	-4%	-6%	?	-24%	?
CCC(C)Sc1ccc(-c2nc3ccc(C)cn3c2NC2CCCCC2)cc1 (stereo unspecified)	20µM*	-29%	·	-2%	7.3µM*	8.2µM*	?
Cc1cccc(NC(=O)c2sc3nc4n(c(=O)c3c2C)N=C(c2ccc(F)cc2)CS4)c1C	-3%	-2%	-8%	·	?	?	·
COCCN(C(=O)COC(=O)c1cc2c(s1)CCC2)c1c(N)n(Cc2ccccc2)c(=O)[nH]c1=O	?	-12%	0%[0.505 µM]	9.5µM*	-3%	-5%	11*
COc1c2c(cc3ccc(=O)oc13)CCO2	-6%	-7%	·	3%	7%	16%	·
COc1cc(/C=C(/C#N)c2nc3ccccc3[nH]2)ccc1OCC(=O)Nc1ccccc1C(C)C	?	0%	3%	-5%	4.6µM*	5.8µM*	?
